Data: PubChem BioAssay AID1508600 (Functional Genomics Laboratory (NCATS/FGL), 2020)
Hit rate of the full screen: of about 53,000 sequences, about 3,700 (7%) were called active. Shown is part of a subset that was picked to be rich in actives. A number with no mark means an inactive call.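 The calls were made as follows: active = gene knockdowns whose robust z-score for IL-1 alpha signal is at least 2 or at most -2, so actives lie on both sides; inactive = the rest.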

Assay: Components of the Cytosolic LPS Sensing Pathway: Gene Identification via Genome-wide siRNA Screen;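 also: robust z of the log signal after scaling to non-targeting control siRNA wells of the plate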
Conditions: RAW264.7 macrophages, IL-1a HTRF, actives lie on both sides, screened at 100 nM (by protocol), cells primed 5 h with Pam3CSK4 first
In short: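 Read-out: IL-1a HTRF on supernatant, divided by plate negative-control median ×100, log-transformed and converted to robust z-score. Cells were RAW264.7 given 100 nM siRNA, Pam3CSK4-primed 5 hours, then LipidA-transfected 24 hour.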

| Sequence | z-score |
| --- | --- |
| GCCGGCAGUAAAGAUUCAUTT against Cog2 | 0.938 |
| GGACUGAGAGGGAUGGUAATT against A530016L24Rik | 0.293 |
| GGACCAUUCUGAAGAGCAGTT against Il5ra | 0.867 |
| CCAUAUUGGCAAUCUCUAGTT against Khdc1a | 2.15 (active) |
| CCUUCCUUACCUACGUGAGTT against Nup88 | 1.71 |
| GGAUGAAAGUUGUAUGUAUTT against Ctsk | -0.606 |
| GGACAAUGUGGUGCUGUCCTT against Slc34a3 | 0.492 |
| CCUAGAAAGAGGACUCAGATT against Abhd12 | -0.293 |
| GGUCAAGUAUCUGAGAAAATT against Selenoh | 0.154 |
| GCAUUCAUGUGCUCUGCCCTT against Ifitm6 | -0.952 |
| AUCUUUCAGUCACACGACCTT against A730085E03Rik | -0.942 |
| CCAUAGUGUAUCUGACUGGTT against Iqsec1 | -0.135 |
| GGUUUACUUCCCAUACCUGTT against Pold1 | 0.701 |
| CCCUUGAGUCAUUCUCUAATT against Gsto1 | 0.0391 |
| GGUCGUGUACUCGUUCAGUTT against Pcdh10 | 2.04 (active) |
| GGAGACUGAGGAAGAAUCUTT against Atcay | -0.302 |
| CCAGUGGUCAUUCUUGUCUTT against Olfr1076 | 0.314 |
| GGCUCUGUGUUGGUAAUGATT against Yipf1 | -0.538 |
| GCGAUGAUGAAAGCUCAGUTT against Atad1 | -2.36 (active) |
| CCAGGUUCUCCGAAUCUCUTT against Cpa1 | -0.854 |
| GGACAAACAAGUGAAAUACTT against Morf4l1 | 0.209 |
| GGAAUGGAGUUUGGUUUUGTT against Extl1 | 2.67 (active) |

| Sequence | z-score |
| --- | --- |
| GCAAUUCCACGUAUGGAUUTT against Olfr652 | 0.336 |
| GUCCUUCUCAUCAUGGGACTT against Sec61g | -0.248 |
| GGCUCCUCAUUACCUCUACTT against Rrp7a | 0.233 |
| GGAAGGAAGAAGACAAUAATT against Nudt16l1 | -0.438 |
| GCACUGCUAUUUACAAAAATT against Tex16 | -1.73 |
| GGAGAACACCAAAAAGGGCTT against Uncx | -1.26 |
| GCCAGCGUACUCUUUUUAUTT against Ocln | -0.694 |
| GCACUUUGUGCUAGAUGAATT against Ddx39a | -0.688 |
| GGUGUGUGGUUUUUAAUAATT against Abhd3 | -0.692 |
| GCUGCUAUGAGAGAGUUUUTT against Serpind1 | 2.18 (active) |
| GGAUUUGUAAGACUAAUCUTT against Xdh | 0.00453 |
| GGUCAAAACAUGUUGAAGGTT against B330016D10Rik | 0.15 |
| GCUUGAUGACUCUAAACCUTT against Runx2 | 1.29 |
| GGAAUUUUGCCAGCAAAUGTT against Edaradd | 0.624 |
| GCUGCUCGAUUGCUUUCCATT against 4930429B21Rik | 0.411 |
| GGAAGUCACCAUCAACCAGTT against Krt4 | 0.168 |
| GGUUGUCAAGAAAUUACCCTT against Marchf10 | 2.14 (active) |
| GCUGGCCAAACUUGACAGUTT against Wwc1 | 2.05 (active) |
| GGAGCUCCUACCAAGACUUTT against Klhl38 | 1.07 |
| GAACAGUCCUUUUAUGGAUTT against Vmn1r33 | 0.38 |
| GGGUACAAGCUUAUCAAUATT against Trpm6 | 4.91 (active) |
| CGGAUUAGAAGAGCCAAACTT against Cd59b | 0.352 |

| Sequence | z-score |
| --- | --- |
| GGCUUCCAGUAAUGACAAUTT against Vwc2l | -1.67 |
| GCAGUAGGUUGCACACAUATT against Art1 | -2.11 (active) |
| GCGAGUGUAUGCUUGAGAATT against Hspa12b | 1.01 |
| GGGCAAAAUAUGAAAUACATT against Pate6 | 2.92 (active) |
| CCAUGCUGAUUGCUCCGACTT against Cass4 | 1.46 |
| GGAUCUGACAGCUCAUUUUTT against Casp7 | 1.01 |
| GCCAGAGUGUCGAAUAUCATT against Dll4 | -0.417 |
| GGCUCAGAUCAGAACUACGTT against Inpp4a | -0.129 |
| GGAACGAACUCAUUAAAACTT against Abhd3 | -0.736 |
| GGACACAGCAAGAAGAUACTT against Wfdc12 | -1.79 |
| CCAGUAAACCGAGACCAUUTT against Nsfl1c | 2.02 (active) |
| GGUGAUGUUCUAACCCUGCTT against Trex1 | -0.0124 |
| GCUGGAUUAUUUGAGAGUCTT against Trim62 | 2.17 (active) |
| GAGUUCGAUGUUCAGGAGCTT against Ndrg1 | -0.354 |
| GGGAAAGUAAUUGAUAAACTT against Mtrr | 0.59 |
| CGACAAAAGCCACCUUUCGTT against Tm4sf4 | -2.62 (active) |
| CCUCUCAAGAAAUCGUGCATT against Trim47 | 0.978 |
| GGAAGAAGUCAGAUGUGGATT against Radil | -0.315 |
| GCCACGUGAUAGUAAUAAATT against Psmd12 | 0.0999 |
| GGCAGCUUAGCUGUUCGUCTT against Socs4 | -0.664 |
| GGACAGACUGAAUGAGCAGTT against Faf2 | 2.24 (active) |
| GCGAGUCUCACAUCAGUGATT against Tshz3 | 2.68 (active) |

| Sequence | z-score |
| --- | --- |
| GGAGAAAAAUCCUACCGACTT against Zmym5 | 0.56 |
| GGAAGAAAUAGAGUUUUACTT against Ephx2 | 3.42 (active) |
| CCUCAUAGCCAGUCUUUUUTT against Pafah2 | -0.553 |
| GAAAAAUAAUGGAGUUUGGTT against Gtf2h5 | 0.513 |
| GGUCUGUAUGAAGACAUUATT against Pdss1 | -1.16 |
| GUUCAAGAGGGAGCUGGAATT against Pomc | 0.842 |
| GGGAGAAGGUGGAAAUACUTT against Hdgfl3 | 1.63 |
| GGAAAAAAAGGUAGCUGGATT against Tspyl4 | 2.82 (active) |
| GGAUCAGUGCCUUUGGCUATT against Rhoc | -1.75 |
| GGGAUCCAUCCUUAUUGUUTT against Ybx2 | -0.101 |
| GCAAAGUGGAUAUAGUGUCTT against Gprin1 | -0.217 |
| GCAACAAAUUUGAAUCAGATT against Chic2 | -0.185 |
| GGACUUUGAGAAAGCAUUCTT against Pck1 | -2.03 (active) |
| UCUGUGGACCAGGAUUUGGTT against Pcsk1n | -2.8 (active) |
| GGUUGUUGGAAAAGAUGAATT against Ids | -1.55 |
| GGAUUUUGCUCAGACGACATT against Taf1a | 0.291 |
| GGCCAAUCCACGAAAGCAUTT against Strip1 | -0.958 |
| CCCGUGGUCCUACAUUGUUTT against Cdon | 2.39 (active) |
| GGUUCAGCCAGAAUUUUCGTT against Lefty2 | 0.876 |
| GAACUCUUCCAGUGGAAGUTT against Dctpp1 | -1.5 |
| GCACGAAGGUCGUUAUUAUTT against Wls | -0.28 |
| GUGUAUGCGCUGAUCCUAUTT against 1700020N01Rik | 0.181 |

| Sequence | z-score |
| --- | --- |
| GCGAUGUGGACAGAAGUACTT against Cyba | 1.01 |
| GGCCAGGAAAGAUACAGGATT against Rab3c | 0.486 |
| GGAAUUGACUUUAAGACAATT against Boll | -0.413 |
| GGAAUGUUACCCUUCAACUTT against Slc25a13 | -0.0366 |
| GCUUUCGCCAAUAAAAAAGTT against Slc13a2 | 0.265 |
| GCACCAAUCAAUGAGGAGATT against Was | -0.785 |
| GCACUCUCUACUCUAUUAATT against Ackr2 | 2.68 (active) |
| GGAUGCAGCUAACAAUUACTT against Tuba8 | 1.05 |
| GCCUGCACUGUUGAACUAGTT against Tomm40l | -1.09 |
| GGCUGUUUCUGUCAUGGUUTT against Nup133 | 0.383 |
| GGCUUGUUAAUGAAUGCACTT against Ankrd9 | -0.894 |
| GGAUGCACUCAAGAAUUACTT against Ccdc65 | 2.11 (active) |
| GGCCUUUACAUGUCCCAGCTT against BC002059 | 0.456 |
| GGCGAAGGUGUAGAAUCUCTT against Samd12 | 2.48 (active) |
| CCGUUUCUAUCGAGUGAAATT against Celf2 | 0.581 |
| GCUGGAACUUAGUGUUCAGTT against Kat6b | 1.45 |
| GCUUAUGAUUCCAAGGCAGTT against Serpina6 | 0.9 |
| GGGUAGUCACUCAAUAAAUTT against Pear1 | -0.54 |
| GGCUAAGGGUAACGUGCUGTT against Bri3 | -0.263 |
| GGGAGUGCCUGGGUUUGUATT against Dusp28 | 3.19 (active) |
